Screening data: PubChem, several laboratories
Rows were chosen to be rich in hits. Some 3.4% of all compounds tested hit in one or more screens of this group.
Cardio protect: modulators protecting cardiomyocytes from myocardial damage; H9c2 cardiomyocytes, H2O2 injury protection, ATPLite, 2 h; protection from H2O2 cell death, % at 20 µM; 360,000 compounds, 0.63% hits; AID 588492;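 active means compounds giving at least 50% protection of heart cells from peroxide-induced death in the single-dose screen, raw or plate-pattern-corrected value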;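 further: 0% = DMSO wells with peroxide and 100% = DMSO wells without peroxide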
NR2F2 inh: NR2F2 (human) inhibition, primary screen; AID 686940; 370,000 compounds, 0.7% hits; HEK293T NGFI-A luciferase reporter, luminescence; inhibition, % at 8.6 µM; P24468;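 active means inhibition above a per-plate cutoff, mean inhibition of test wells between control levels plus 3 SD, cut at about 38% in these data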;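 further: cells cotransfected with COUP-TFII expression vector driving the NGFI-A reporter; 0% = median of COUP-TF2 test wells and 100% = reporter-only cells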
Target sequence (P24468 whole entry, looked up): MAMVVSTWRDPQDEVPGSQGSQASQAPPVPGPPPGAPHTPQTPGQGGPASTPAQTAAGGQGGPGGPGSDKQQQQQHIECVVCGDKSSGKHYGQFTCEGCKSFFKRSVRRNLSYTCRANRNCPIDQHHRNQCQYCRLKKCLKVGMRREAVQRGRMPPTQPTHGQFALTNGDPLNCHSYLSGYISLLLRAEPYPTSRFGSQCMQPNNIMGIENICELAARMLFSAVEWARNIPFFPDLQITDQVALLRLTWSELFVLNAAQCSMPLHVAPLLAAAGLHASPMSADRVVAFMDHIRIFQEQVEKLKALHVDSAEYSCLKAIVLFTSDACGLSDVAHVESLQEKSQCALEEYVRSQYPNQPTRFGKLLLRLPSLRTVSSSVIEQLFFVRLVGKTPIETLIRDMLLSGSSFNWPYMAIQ
Gli-Sufu block: Gli-Sufu pathway antagonism | inhibition, % at 5 µM | Sufu-KO-LIGHT fibroblasts, Gli luciferase reporter luminescence | AID 588413 | 340,000 compounds, 0.74% hits;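 active means inhibition above about 55%, limit read from the data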;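 further: 0% = DMSO-treated cells and 100% = wells with medium but no cells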
SMARCA2 activ: activators of SMARCA2 function; MG213 cells, MMTV-luciferase reporter, dexamethasone, overnight; 370,000 compounds, 1% hits; activation, % at 9.1 µM; in the data active means activation above about 7.8%;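 further: 0% = vehicle wells and 100% = reference activator wells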
FXN GAA850 act: increases GAA850 frataxin promoter reporter activity | 360,000 compounds, 0.56% hits | AID 540364 | activation, % at 6 µM | HEK293 lucGAA850 FXN promoter luciferase reporter, 24 h; percent of 10 µM SAHA response;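 active means activation above the average of all compounds screened plus 3 SD, cutoff fixed separately per campaign, cut at about 7.5% in these data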;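 further: 0% = DMSO wells and 100% = 10 µM SAHA wells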
GalR3 antag: blocks the human galanin receptor 3 | AID 651719 | HEK293 GalR3-CNG cAMP membrane potential fluorescence; galR3 body fused to GalR1 C-terminus | 360,000 compounds, 0.44% hits | O60755 | inhibition, % at 3 µM;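 active means inhibition above the screen-wide average plus 3 SD, cut at about 13% in these data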;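 further: forskolin and galanin both at EC90 stimulate the cells; cAMP rise reported by CNG channel membrane potential dye signal; 0% = forskolin plus galanin with DMSO and 100% = forskolin alone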
Target sequence (O60755 1-299 limits assumed): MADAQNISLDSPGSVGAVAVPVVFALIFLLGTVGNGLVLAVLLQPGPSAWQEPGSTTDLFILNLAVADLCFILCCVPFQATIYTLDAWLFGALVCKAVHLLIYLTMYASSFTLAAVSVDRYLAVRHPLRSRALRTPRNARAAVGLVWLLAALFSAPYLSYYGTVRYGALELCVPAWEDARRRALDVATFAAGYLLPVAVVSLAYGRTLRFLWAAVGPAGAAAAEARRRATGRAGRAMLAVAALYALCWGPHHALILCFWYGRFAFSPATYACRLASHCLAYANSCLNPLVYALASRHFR
SMARCA2 act conf: confirmation of SMARCA2 (BRM) function activators. shares compounds with SMARCA2 activ. 3,500 compounds, 30% hits. AID 652260. MG213 cells, MMTV-luciferase with dexamethasone, luminescence, overnight; MG213 cells expressing E1A, Rb sequestered; DMSO wells 0%, reference activator 100%. activation, % at 9.1 µM;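 active means activation above its plate's cutoff, the mean activation of tested wells plus 3 SD, cut at about 7.9% in these data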
GAL4-VP16 Luc: activates GAL4-VP16 luciferase, flagging SMARCA2 activator hits | shares compounds with SMARCA2 activ | HEK293 GAL4-VP16 pG5luc reporter, luciferase luminescence; scaled: DMSO wells 0%, SAHA wells 100% | activation, % at 9.1 µM | 3,500 compounds, 41% hits | AID 686939;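 active means activation above the solvent-only control well mean plus 3 SD, averaged across control plates, cut at about 5.2% in these data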
* hit, by the source's call; / = no result shown.

SMILES | Cardio protect | NR2F2 inh | Gli-Sufu block | SMARCA2 activ | FXN GAA850 act | GalR3 antag | SMARCA2 act conf | GAL4-VP16 Luc
COCCNC(=O)c1c(N)n(/N=C/c2ccc(F)cc2)c2nc3ccccc3nc12 | 27.1 | 1.7 | 7.6 | 0.5 | -1.4 | -0.5 | / | /
CCOc1ccc(CNS(=O)(=O)c2c(C)nc3sccn3c2=O)cc1OC | 1.3 | 11.5 | 8.2 | -2.3 | -0.6 | -1.0 | / | /
Cn1c2ccc(F)cc2c2nnc(SCCN3CCOCC3)nc21 | 2.3 | -5.6 | 1.5 | 12.6* | 3.0 | -11.0 | 3.0 | 2.4
O=C(Nc1cc(Cl)ccc1Oc1ccccc1)c1ccccc1F | -9.0 | -8.8 | -10.0 | 8.9* | 0.7 | 0.3 | -3.7 | 1.4
COCc1nnc(NC(=O)c2sc3ccccc3c2Cl)s1 | -10.5 | -14.8 | -36.0 | 9.8* | -0.1 | -4.9 | 16.8* | 7.5*
Cc1nc2cc3nc(C)sc3cc2s1 | -16.4 | -25.2 | -40.2 | 9.0* | 4.0 | -2.5 | 8.7* | 6.7*
CCOC(=O)/C(=N/O)C1=NC(C)(C)Cc2cc(C)c(C)cc21 | -2.4 | 3.6 | 4.6 | 1.8 | 0.3 | -3.7 | / | /
Cc1ccc(NCCC(=O)c2cccc([N+](=O)[O-])c2)cc1 | -8.5 | -2.4 | -7.2 | 9.4* | -0.7 | -4.3 | 8.0* | 1.4
CCOC(=O)CSc1nc2sc(C(=O)O)c(C)c2c(=O)[nH]1 | 1.6 | -3.5 | 3.8 | 0.2 | -2.2 | 0.6 | / | /
CCCCCCN1C[C@H](n2cc(C3CC3)nn2)[C@@H](O)C[C@@H]1c1ccc(OC)cc1 | -22.3 | 2.9 | / | -5.7 | -0.3 | -4.6 | / | /
N=C1/C(=C/c2ccc(-c3cccc(C(=O)O)c3)o2)C(=O)N=C2SC=C(c3ccccc3)N12 | 20.2 | 7.1 | 10.6 | 7.4 | 1.8 | -0.1 | / | /
CC(=O)N1c2ccc(S(=O)(=O)N3CCCCC3)cc2CC1C(=O)NCc1cccc(Cl)c1 (centres undefined) | 4.7 | 1.4 | 36.1 | -0.3 | 0.1 | -9.9 | / | /
CN(CC(=O)NCc1ccncc1)S(=O)(=O)c1ccc(F)cc1 | -22.5 | -3.7 | 7.4 | 8.3* | 2.3 | -7.8 | -1.8 | -0.2
O=C(Nc1cc2c(cc1Cl)OCCCO2)c1ccco1 | -3.1 | -36.1 | / | 4.3 | 0.2 | -8.9 | / | /
O=c1cc(CN2CCCCC2)c2ccccc2o1 | 5.2 | -5.8 | / | -3.2 | / | -7.7 | / | /
C/C(=N\NC(=S)Nc1ccccc1)C1Cc2ccccc2C(=O)O1 (centres undefined) | -5.7 | -17.4 | 4.3 | 8.3* | 2.0 | -4.5 | 2.4 | 2.8
Cc1oc(-c2ccc(Cl)cc2)nc1CN1CCCC(C(=O)N2CCOCC2)C1 (centres undefined) | -5.4 | -5.8 | 5.9 | -1.5 | 0.7 | -5.8 | / | /
COc1ccccc1NC(CC(=O)c1ccccc1)C(=O)OCC(=O)c1ccc(F)cc1 (centres undefined) | -15.9 | -23.4 | -14.8 | 10.0* | 6.6 | -1.3 | 8.6* | 15.0*
CCOC(=O)c1c(C)[nH]c(C(=O)COC(=O)c2ccco2)c1C | -0.3 | -17.6 | 0.0 | 10.4* | 1.2 | -3.2 | 6.6 | 0.5
CCc1ccccc1-c1cc(C(=O)OC)c2n(c1=O)CCC2 | / | 17.0 | / | -0.4 | / | / | / | /
COc1ccccc1N1CCN(Cc2cc(=O)c(OCC(=O)NC3CCCC3)co2)CC1 | 6.8 | -1.6 | 1.0 | -1.1 | -0.8 | -3.9 | / | /
Cc1nc(CS(=O)(=O)c2ccccc2)cc(Sc2ccccc2Cl)n1 | -2.6 | -25.6 | -33.9 | 8.2* | 2.1 | 0.3 | 7.1 | 6.9*
O=C(Nc1ccc(OC(F)(F)F)cc1)c1cnccn1 | -12.7 | -23.7 | -15.0 | 8.1* | 2.7 | -8.0 | 9.4* | 11.1*
CCN1C(=O)/C(=C\c2ccc(-c3cccc(C(=O)OC)c3)o2)SC1=Nc1ccc(C(=O)O)cc1 | / | 2.9 | / | 2.9 | / | -10.1 | / | /
Cc1oc(-c2ccc3c(c2)OCCO3)cc1C(=O)NCC(=O)O | 0.1 | -26.1 | -5.1 | 3.4 | 2.7 | 9.2 | / | /
SMILES | Cardio protect | NR2F2 inh | Gli-Sufu block | SMARCA2 activ | FXN GAA850 act | GalR3 antag | SMARCA2 act conf | GAL4-VP16 Luc
Cc1cc(/C=C2\SC(=S)N(Cc3ccco3)C2=O)c(C)n1-c1ccccc1 | -11.3 | 8.1 | 36.8 | 0.4 | -5.9 | -1.4 | / | /
c1ccc2oc(-c3ccc4nc[nH]c4c3)nc2c1 | -20.8 | -36.0 | -75.1 | 9.6* | 2.2 | 3.1 | 10.1* | 14.2*
CCOc1ncccc1C(=O)Nc1c(C)n(C)n(-c2ccccc2)c1=O | -2.0 | -0.9 | 0.8 | -4.4 | -0.6 | -1.2 | / | /
Cc1ccc(C(=O)CNc2ccc(Cl)cc2)cc1 | 2.6 | -3.8 | -7.7 | 13.0* | 1.1 | -8.8 | 12.0* | 3.1
Cc1onc(NC(=O)CSCC(=O)O)c1Br | 2.8 | 11.5 | 5.9 | -0.9 | -0.6 | 0.8 | / | /
CCCCCCn1c(=O)n2n(c1=O)[C@@H]1CN(S(=O)(=O)c3ccc(C)cc3)C[C@]1(O)[C@@H](OC(=O)NCC1CCCCC1)C2 | 0.2 | 11.4 | / | -3.5 | -2.6 | -8.0 | / | /
Oc1ccc(/C=N/n2c(COc3ccccc3)n[nH]c2=S)cc1O | 13.2 | 24.3 | 3.1 | 0.9 | -1.0 | -6.5 | / | /
COc1cc(C2NC(=O)NC(C)=C2C(=O)OC2CCCC(C)C2)ccc1O (centres undefined) | 8.4 | -23.9 | -1.3 | -1.1 | 4.3 | -3.5 | / | /
O=C(/C=C/c1ccc(O)cc1)c1ccc(O)cc1O | -16.2 | -42.7 | 0.3 | 8.1* | 0.8 | / | 10.5* | 1.4
CCCCNC(=O)c1nc(C2CCN(S(=O)(=O)c3ccccc3C(F)(F)F)CC2)oc1-c1ccccc1 | 3.6 | 13.0 | / | -2.5 | / | -7.1 | / | /
C=CCn1c(=O)c2ccccc2n2c(SCc3nc4ccccc4s3)nnc12 | 0.8 | -20.8 | -2.7 | 3.1 | 3.2 | -8.6 | / | /
COc1ccc(COc2ccsc2C(=O)Nc2ccc(Cl)c(Cl)c2)cc1 | -13.3 | 1.9 | 3.2 | 10.7* | -1.8 | -4.9 | -2.7 | -1.0
N#C/C(=C\c1ccc([N+](=O)[O-])cc1)c1ccccn1 | 6.6 | -9.9 | -33.8 | 10.3* | 1.5 | -4.5 | 5.8 | 6.7*
COc1ccc(S(=O)(=O)N(C)C[C@H]2Oc3ccc(NC(=O)NC4CCCCC4)cc3C(=O)N([C@H](C)CO)C[C@@H]2C)cc1 | 0.2 | 7.0 | -19.5 | 0.4 | -1.0 | 1.2 | / | /
O=C(COc1cccc2cccnc12)Nc1nccs1 | -3.7 | -25.4 | -92.3 | 9.2* | -0.4 | -6.0 | 9.0* | 12.2*
COC(=O)CCn1[nH]c(=O)c2ccccc2c1=O | 1.9 | -15.3 | 6.8 | 0.9 | 2.1 | 2.8 | / | /
N#C/C(=C\c1ccc(OCc2ccc(C(=O)O)cc2)cc1)C(=O)N1CCOCC1 | -1.1 | -64.4 | -134.4 | 10.1* | 5.0 | -2.5 | 2.1 | 15.1*
CCn1ncc(/C=N/NC(=O)c2cc(Cl)ccc2OC)c1C | -5.6 | -6.2 | -3.0 | -1.0 | 2.5 | 1.1 | / | /
Cc1cc(F)c(F)c(C(=O)N2CCN(C)CC2)c1Cl | 3.3 | 0.2 | -13.8 | -3.0 | -0.6 | 7.9 | / | /
C=CCc1ccc(OC)c(OC)c1 | 0.9 | -17.8 | 1.6 | 1.4 | -2.6 | -1.9 | / | /
O=C(CSc1nc2ncc(Cl)cc2[nH]1)N(Cc1ccccc1)C1CCS(=O)(=O)C1 (centres undefined) | -4.2 | 10.4 | 5.7 | 1.2 | 2.8 | 2.8 | / | /
